Data on 25 sequences can be found in publication PMC5700166.

The target in the assay is T1, GST-Nv-NF-kB (Ser allele) (Nematostella vectensis, UniProt A7UNT2 2-411).
T1 sequence: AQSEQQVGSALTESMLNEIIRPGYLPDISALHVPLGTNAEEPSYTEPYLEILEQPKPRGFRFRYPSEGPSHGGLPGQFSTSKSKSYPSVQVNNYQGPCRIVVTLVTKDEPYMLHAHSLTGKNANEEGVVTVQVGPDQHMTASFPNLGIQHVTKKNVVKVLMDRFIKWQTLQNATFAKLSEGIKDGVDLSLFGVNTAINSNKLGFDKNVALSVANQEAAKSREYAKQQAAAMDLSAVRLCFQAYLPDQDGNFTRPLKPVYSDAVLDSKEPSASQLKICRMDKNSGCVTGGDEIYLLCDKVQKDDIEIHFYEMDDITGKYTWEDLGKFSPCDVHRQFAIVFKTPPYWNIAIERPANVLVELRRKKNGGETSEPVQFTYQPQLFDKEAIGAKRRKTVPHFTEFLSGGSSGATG
Put plainly: protein-binding microarray (PBM); PBM: ~300 nM protein, 6 mM HEPES pH 7.8, 80 mM KCl, 0.5 mM EDTA, 0.5 mM EGTA, 6% glycerol, 35 ng/ul poly-dIdC, 1% milk, 1 h, room temperature; Ap Aiptasia and Nv Nematostella (sea anemones) / Co Capsaspora / Aq Amphimedon (sponge) / Dm Drosophila / Hu human; RHD is the Rel homology domain; high values mean tight binding. The note with it: dsDNA, one strand shown.
“CCGATTAACATCAATCGGGAAATTGATGTTAATCGGGTCTTGATTCGCTTGACGCTGCTG” showed a binding signal of 3.66 z-score. For the sequence “CCGATTAACATCAAGGCATTCCCTGATGTTAATCGGGTCTTGATTCGCTTGACGCTGCTG”, the binding signal worked out at 2.11 z-score. “CCGATTAACATCAGGGGGGTACATGATGTTAATCGGGTCTTGATTCGCTTGACGCTGCTG” showed a binding signal of 3.54 z-score.

For the sequence “CCGATTAACATCAGTCCCTAAGCTGATGTTAATCGGGTCTTGATTCGCTTGACGCTGCTG”, the binding signal came to 1.05 z-score. Turning to “CCGATTAACATCAAGGAAACCCCTGATGTTAATCGGGTCTTGATTCGCTTGACGCTGCTG”, the binding signal was 3.81 z-score. In turn, “CCGATTAACATCAACATGGGAAATGATGTTAATCGGGTCTTGATTCGCTTGACGCTGCTG” had a binding signal of 2.18 z-score.

Consider “CCGATTAACATCAGGAGATACCCTGATGTTAATCGGGTCTTGATTCGCTTGACGCTGCTG”, for which the binding signal was 1.65 z-score. For the sequence “CCGATTAACATCAGCACCCCCCCTGATGTTAATCGGGTCTTGATTCGCTTGACGCTGCTG”, the binding signal is 3.4 z-score. The sequence “CCGATTAACATCAAGGGAAACCCTGATGTTAATCGGGTCTTGATTCGCTTGACGCTGCTG” displayed a binding signal of 4.43 z-score. The sequence “CCGATTAACATCAGGCTATCCCCTGATGTTAATCGGGTCTTGATTCGCTTGACGCTGCTG” returned a binding signal of 3.73 z-score.

On to “CCGATTAACATCAACGCCCCCCCTGATGTTAATCGGGTCTTGATTCGCTTGACGCTGCTG”, for which the binding signal was 4.55 z-score. The sequence “CCGATTAACATCAAGGGGGGATATGATGTTAATCGGGTCTTGATTCGCTTGACGCTGCTG” came in with a binding signal of 4.16 z-score. In the case of “CCGATTAACATCATTATGGGAAATGATGTTAATCGGGTCTTGATTCGCTTGACGCTGCTG” it was 2.21 z-score; in that of “CCGATTAACATCAAAAATTTACCTGATGTTAATCGGGTCTTGATTCGCTTGACGCTGCTG”, 6.08 z-score; in that of “CCGATTAACATCAAAAAACACCCTGATGTTAATCGGGTCTTGATTCGCTTGACGCTGCTG”, 4.25 z-score. “CCGATTAACATCAGGGGACACCCTGATGTTAATCGGGTCTTGATTCGCTTGACGCTGCTG” displayed a binding signal of 3.12 z-score. Turning to “CCGATTAACATCAGGGAAAACACTGATGTTAATCGGGTCTTGATTCGCTTGACGCTGCTG”, the binding signal was found to be 5.79 z-score. Then “CCGATTAACATCACGGAGTCCCCTGATGTTAATCGGGTCTTGATTCGCTTGACGCTGCTG”, with 4.71 z-score; and “CCGATTAACATCAAGCGTTCCCCTGATGTTAATCGGGTCTTGATTCGCTTGACGCTGCTG”, with 6.39 z-score; and “CCGATTAACATCAGGGGTTTTGATGATGTTAATCGGGTCTTGATTCGCTTGACGCTGCTG”, with 3.32 z-score. As for “CCGATTAACATCAGGGGGAGTGATGATGTTAATCGGGTCTTGATTCGCTTGACGCTGCTG”, the binding signal came out at 4.81 z-score. In the case of “CCGATTAACATCAGGGGATGACCTGATGTTAATCGGGTCTTGATTCGCTTGACGCTGCTG” it was 3.75 z-score. In the case of “CCGATTAACATCAAAATTCCCGGTGATGTTAATCGGGTCTTGATTCGCTTGACGCTGCTG” it was 6.06 z-score; in that of “CCGATTAACATCAGGGAGCCCCCTGATGTTAATCGGGTCTTGATTCGCTTGACGCTGCTG”, 3.69 z-score; in that of “CCGATTAACATCACGGAAACCCCTGATGTTAATCGGGTCTTGATTCGCTTGACGCTGCTG”, 3.87 z-score.
